In PubChem BioAssay (Tox21):
Records with an inconclusive call do not appear. A number with no mark means an inactive call. The source made the active and inactive calls. The call rests on the fitted dose curve.

target: Acetylcholinesterase (Homo sapiens) (UniProt P22303); assay: Acetylcholinesterase (AChE) small molecule antagonists: fluorescence cell-based qHTS assay (AID 1347398); details: SH-SY5Y cells; Potency: AChE activity; outcome: AChE activity; series mostly up to 115 µM; activity change, negative = inhibition: at the top concentration; further: nearly all actives have a fitted effect of over 50% in size
Procedure, shortened: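 Cellular AChE activity read as thiocholine from acetylthiocholine hydrolysis, detected by Thiolite Green fluorescence at 490/520 nm after 40 min at room temperature. Compounds were pre-incubated 30 min at 37 C on adherent SH-SY5Y cells.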
On the % scale 0 is the no-effect control and ±100 the full control effect; potency means the concentration at half of the fitted maximal effect.

Chain of Acetylcholinesterase (Homo sapiens) (P22303 whole entry, looked up): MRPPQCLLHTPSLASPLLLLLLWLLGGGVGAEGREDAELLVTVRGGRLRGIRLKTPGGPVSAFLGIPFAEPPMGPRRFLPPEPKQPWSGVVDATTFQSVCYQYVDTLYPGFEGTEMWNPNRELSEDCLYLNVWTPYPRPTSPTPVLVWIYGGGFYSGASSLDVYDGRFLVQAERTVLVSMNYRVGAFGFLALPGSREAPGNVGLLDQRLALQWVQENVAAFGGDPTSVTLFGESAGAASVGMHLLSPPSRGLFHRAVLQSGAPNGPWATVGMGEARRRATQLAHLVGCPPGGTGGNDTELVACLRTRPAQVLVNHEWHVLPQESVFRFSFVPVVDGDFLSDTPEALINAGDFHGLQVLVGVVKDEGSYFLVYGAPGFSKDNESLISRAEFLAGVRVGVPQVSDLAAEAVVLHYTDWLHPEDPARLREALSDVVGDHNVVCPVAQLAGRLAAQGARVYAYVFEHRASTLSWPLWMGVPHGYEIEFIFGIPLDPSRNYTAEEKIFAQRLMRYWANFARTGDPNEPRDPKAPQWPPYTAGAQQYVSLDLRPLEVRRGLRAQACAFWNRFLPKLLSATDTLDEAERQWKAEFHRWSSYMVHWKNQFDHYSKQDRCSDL

Row | Structure (SMILES) | activity change, negative = inhibition | Potency
1 | COC=O | -1.7% [at 10.5 µM] | –
2 | CC(=O)OC[C@H]1O[C@@](COC(C)=O)(O[C@H]2O[C@H](COC(C)=O)[C@@H](OC(C)=O)[C@H](OC(C)=O)[C@H]2OC(C)=O)[C@@H](OC(C)=O)[C@@H]1OC(C)=O | – | inactive
3 | CN1C(C(=O)Nc2ccccn2)=C(O)c2sccc2S1(=O)=O | 7.21% [at 53.7 µM] | –
4 | CCCOC(=O)CC | 1.05% | –
5 | CCCCCCCC(C)=O | 0.472% | –
6 | CC(C)N(c1ccccc1)C(C)C | -1.1% | –
7 | Cc1ccc2c(ccc3ccccc32)c1 | -3.41% | –
8 | COS(=O)(=O)O | 1.32% | –
9 | Nc1cc(Cl)c([N+](=O)[O-])cc1O | -3.69% | –
10 | c1ccc2[nH]cnc2c1 | – | inactive
11 | CC1CCC(CO)CC1 (stereo not given) | 1.79% | –
12 | CC(=O)CC(=O)Nc1ccccc1 | – | inactive
13 | CC/C=C\CCOC(=O)CCCCC | 1.03% | –
14 | O=C(O)c1cc(-c2ccccc2)nc2ccccc12 | – | inactive
15 | NC(=O)c1cn(Cc2c(F)cccc2F)nn1 | 9.44% [at 53.7 µM] | –
16 | NC(CCC(=O)O)C(=O)O (stereo not given) | 0.773% | –
17 | CC(=O)N[C@H]1[C@H]([C@H](O)[C@H](O)CO)OC(C(=O)O)=C[C@@H]1N=C(N)N | 8.24% [at 53.7 µM] | –
18 | c1ccc2c(c1)Oc1ccccc1S2 | – | inactive
19 | C=C(C)C(=O)OCc1ccccc1 | 3.05% | –
20 | Cc1c(C(N)=O)cc([N+](=O)[O-])cc1[N+](=O)[O-] | – | inactive

Row | Structure (SMILES) | activity change, negative = inhibition | Potency
21 | CCOc1ccc(NC(=O)CC(C)=O)cc1 | -1.1% | –
22 | CCCCCCCCCCCCCCCBr | 1.05% [at 53.7 µM] | –
23 | O=C1CCC(N2C(=O)c3ccccc3C2=O)C(=O)N1 (stereo not given) | – | inactive
24 | CC(=O)C1C(=O)C=C(C)OC1=O (stereo not given) | -0.706% | –
25 | CCCCC(CC)COP(=O)(OCC(CC)CCCC)OCC(CC)CCCC (stereo not given) | – | inactive
26 | C[Si](C)(C)O[Si](O)(O)O | -0.883% | –
27 | Cc1cc(C(C)(C)C)c(O)c(C(C)(C)C)c1 | – | inactive
28 | O=[N+]([O-])c1ccc(F)cc1F | 3.42% | –
29 | NC(Cc1c[nH]c2ccccc12)C(=O)O (stereo not given) | 0.31% [at 53.7 µM] | –
30 | O=C(O)CCS | -11.8% | –
31 | NNC(=O)c1cccc(C(=O)NN)c1 | 0.868% | –
32 | O=S(=O)(O)c1ccc2cc(O)ccc2c1 | – | inactive
33 | Nc1nc(-c2ccc([N+](=O)[O-])cc2)cs1 | 2.14% | –
34 | O=C(O)C1(C(=O)O)CCC1.[NH2-].[NH2-].[Pt+2] | -11.1% [at 53.7 µM] | –
35 | Clc1ccc(Nc2nnc(Cc3ccncc3)c3ccccc23)cc1 | -22.4% [at 53.7 µM] | –
36 | CCc1cccc(C)c1N(C(=O)CS(=O)(=O)O)C(C)COC (stereo not given) | 3% | –
37 | Cc1ccc(C)c(O)c1C | – | inactive
38 | CC1COc2ccccc2N1C(=O)C(Cl)Cl (stereo not given) | – | inactive
39 | Cc1cc2nc3ccc(=[N+](C)C)cc-3sc2cc1N | – | 2190 nM (active)
40 | O=c1[nH]cccc1O | 3.71% | –
